# Rows were chosen to be rich in hits. Some 4.6% of all compounds tested hit in one or more screens of this group.
# Epigenetic derep – epigenetic control regulation, reporter derepression; actives 0.2% (n = 280,000); AID 1865; murine LDR cells, GFP reporter derepression, 30 h; Potency, µM (highest dose often 53.9 µM), inactives show at the highest dose GFP activation, usual class: activators; active = well fitted activation curve with a large enough effect; inconclusive = small, poorly fitted or top-dose-only effect; also: potency is read from the fitted curve at half-maximal effect; % of control where 0% means no effect; nearly all actives have a fitted effect of over 60% in size
#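 Murine LDR cells bearing a silenced CMV-driven GFP reporter were exposed to compound for 30 h at 37 C. After PBS washes, GFP-positive cells (20-120 um objects) counted by laser-scanning microplate cytometry.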
# D1 PAM – enhances dopamine response at the human D1 receptor; AID 504651; potentiation, % at 10 µM; actives 0.036% (n = 360,000); P21728; HEK293 TREx D1 cells, calcium flux, dopamine EC20 potentiation; in the data active = potentiation above about 30%; also: 0% is about no effect
# Target sequence (P21728 whole entry, looked up): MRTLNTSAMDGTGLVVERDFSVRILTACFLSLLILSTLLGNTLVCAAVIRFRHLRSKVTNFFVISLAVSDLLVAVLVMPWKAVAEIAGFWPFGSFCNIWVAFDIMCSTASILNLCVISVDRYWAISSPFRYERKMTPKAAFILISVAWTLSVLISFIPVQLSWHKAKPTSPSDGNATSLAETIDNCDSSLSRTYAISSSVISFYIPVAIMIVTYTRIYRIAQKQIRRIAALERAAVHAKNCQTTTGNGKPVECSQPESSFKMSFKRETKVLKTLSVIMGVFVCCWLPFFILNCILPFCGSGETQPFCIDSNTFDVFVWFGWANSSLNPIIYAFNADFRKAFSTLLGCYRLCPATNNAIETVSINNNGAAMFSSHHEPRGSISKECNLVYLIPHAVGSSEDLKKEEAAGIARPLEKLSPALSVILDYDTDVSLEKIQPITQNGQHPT
# D1 ag – human D1 receptor agonism; HEK293 T-REx D1 cells, calcium flux, agonist mode; activation, % at 2 µM; actives 1% (n = 360,000); AID 504660; also: 0% is about no effect
#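 Agonism was scored from calcium flux recorded over 180 s (1 read/s) after pintool compound addition, following a 10-cycle baseline. Cells were inducible force-coupled HEK293 TREx D1, plated overnight at 30 C and loaded with no-wash calcium dye.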
# D1 antag – antagonists of human D1 dopamine receptor; AID 504652; actives 3.2% (n = 360,000); HEK293 TREx D1 cells, calcium flux, dopamine EC80; hits give low values; P21728; activity change, negative = inhibition, % at 10 µM; in the data active = activity change below about -30%; also: % is scaled to controls: 0 for no effect and ±100 for the full control effect
#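 Kinetic fluorescence of a calcium dye serves as the read-out. D1-expressing Hek293 Trex cells, induced overnight at 30 C, are exposed to compound for 180 s before an EC80 dopamine addition, then read 180 s further.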
# TRHR ag – TRH receptor (human) agonism; P34981; TRHR cells, calcium flux fluo-8, FDSS agonist mode; activation, % at 2 µM; actives 0.18% (n = 360,000); AID 493084; also: 0% is about no effect
#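 In this calcium-flux screen, cells bearing human TRHR are dye-loaded with fluo-8, baselined for 10 cycles, then exposed to library compounds; positive kinetic calcium responses during the agonist phase mark hits, with TRH as control.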
# TRHR PAM – TRH receptor (human) allosteric enhancement. P34981. enhancement, % at 2 µM. actives 0.66% (n = 360,000). TRHR cells, fluo-8 calcium fluorescence, EC20 TRH enhancement; in the data active = enhancement above about 30%; also: 0% is about no effect
#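 Enhancer read-out: after compound pinning and an initial kinetic agonist-mode read, an EC20 of TRH (10 nM final) was injected and fluo-8 calcium signal (Ex 480/Em 530) followed at 1 s/cycle for 100 cycles in TRHR-expressing cells.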
# The depositor's hits bear a star; ? = inconclusive; . = no result given; ! = not confirmed by another sample; [ ] = dose if it differs, or a comment. Rule as the data show it, unless noted: active = activation above about 30%; inactive = the rest.
SMILES,Epigenetic derep,D1 PAM,D1 ag,D1 antag,TRHR ag,TRHR PAM
Cc1ccc(S(=O)(=O)N2CCN(C)CC2)cc1-c1nnc2c3ccccc3c(C)nn12,0.0%,0.8,-0.1,-33.5*,-0.6,-3.4
CC(NC(=O)[C@H](C)NC(=O)N1CCn2c1nc1ccccc12)c1ccccc1 (some centres undefined),.,2.0,2.1,1.6,-0.8,7.8
CCOC(=O)c1sc(=S)n(C)c1C,1.9%,1.8,1.9,1.7,0.3,0.4
COc1ccc(CNCc2cccc(Oc3ccccc3)c2)cc1,-1.1%,-3.1,87.9*,12.3,-0.4,3.2
O=C(c1ccc(N2CCCC2=O)cc1)N1CCN(c2ccccc2Cl)CC1,.,-11.2,0.7,-48.5*,-0.4,4.3
COc1ccc(CNC(=O)c2cnc(N(C)C)nc2)cc1,12.4%,0.5,1.8,-1.1,0.8,1.1
COc1ccc(CNc2nc(-c3cccnc3)nn2S(C)(=O)=O)cc1,0.0%,-2.5,4.3,-31.0*,-0.6,-5.8
O=S(=O)(c1cc(F)ccc1F)N1CCN(c2ccccn2)CC1,.,-0.2,0.1,-51.9*,-0.2,5.7
CN1CCN2c3ncccc3Cc3ccccc3[C@@H]2C1,.,-11.3,4.0,-32.1*,-0.4,17.1
CCCNc1nc(Nc2ccc(C)cc2)nc(N2CCCC2)n1,-2.1%,-23.1,4.6,-35.5*,1.0,19.5
CCCCc1cc(=O)oc2cc(OCC(=O)NCc3ccccn3)ccc12,.,1.0,3.0,-41.7*,-0.9,2.7
Cc1ccc(S(=O)(=O)N(CC(=O)Nc2c(C)cccc2C)c2cccc(Cl)c2)cc1,-1.1%,1.2,1.1,-85.4*,-1.6,-9.0
COc1ccc(NC(=O)N2CCCCCC2)cc1,1.1%,-16.8,1.0,-36.8*,-1.8,-2.4
CCN1CCN(Cc2oc(CO)cc(=O)c2O)CC1,-0.7%,2.5,4.0,8.4,0.3,-2.0
N#Cc1c(NC(=S)NC(=O)c2ccccc2)sc2c1CCN(CCc1ccccc1)C2,5.62µM*,-3.5,48.0*,-5.3,10.8,4.4
C/C(=N\OC(=O)c1c(-c2ccccc2Cl)noc1C)c1nccs1,-0.6%,-3.1,0.6,-4.8,-0.5,14.2
COC(=O)c1c(C)sc(-c2c(-c3ccc(F)cc3)[nH]c3[nH]c(=O)[nH]c(=O)c23)c1O,4.9%,1.9,131.0*,1.1,56.4*,7.8
COc1ccc(CCCc2nnc(SCC(=O)Nc3ccccc3F)o2)cc1C,-0.8%,-1.6,15.3,-30.0,0.6,0.5
CCCn1c(=N)n(CC(=O)C(C)(C)C)c2ccccc21,6.2%,-9.1,9.3,7.1,-0.8,30.8*
COc1ccc(C(=O)NCCN2CCOCC2)cc1S(=O)(=O)Nc1ccc(C)cc1,.,9.6,5.6,-35.9*,-0.1,0.3
CCC(C)NS(=O)(=O)c1ccc(NC(=O)C(Sc2ccccc2)c2ccccc2)cc1 (centres undefined),2.7%,3.8,6.6,9.4,1.2,-1.2
CCn1c(COc2cccc(C)c2)nc2ccccc21,-1.1%,-5.8,6.7,-31.8*!,-0.6,-3.3
N=c1n(CC(=O)O)c2ccccc2n1Cc1ccccc1Cl,-3.7%,2.2,0.2,-1.1,-0.5,-19.9
CCOC(=O)OCC1OC(C#Cc2ccc(C(C)(C)C)cc2)C=CC1OC(=O)OCC (centres undefined),2.0%[10.1 µM],.,.,.,.,.
Cn1cc(SCC(=O)Nc2ccc3c(c2)OCCO3)c2ccccc21,-1.7%,-2.1,-1.3,-38.9*,-0.7,-2.4
SMILES,Epigenetic derep,D1 PAM,D1 ag,D1 antag,TRHR ag,TRHR PAM
COc1ccccc1CCNC(=O)c1cccn1-c1nnc(N2CCCC2)s1,0.8%,-1.6,2.1,5.0,-0.5,-2.2
Cc1coc2cc3oc(=O)c(CCC(=O)NCc4ccccc4Cl)c(C)c3cc12,0.0%,-0.8,5.1,-25.3,-0.1,7.5
O=C(Nc1ccc(Oc2cccc(C(F)(F)F)c2)nc1)c1cccs1,-1.3%,-2.4,32.2*,-45.4*,-1.4,4.9
COc1ccc(C(=O)c2cn(Cc3ccccc3F)c3cc4c(cc3c2=O)OCCO4)cc1OC,-0.3%,-1.8,0.3,-2.4,-0.2,-4.9
CCOc1ccccc1NC(=O)Cc1csc(COc2cccc(C)c2)n1,-3.2%,1.1,68.2*,0.6,2.7,-4.9
COc1cc([N+](=O)[O-])ccc1NC(=O)NCC1CCN(Cc2ccc(Cl)cc2)CC1,.,-9.8,31.5*,-33.0*,3.2,15.6
CC(=O)CC1OC(=O)C(Br)=C1NCc1ccccc1 (centres undefined),7.94µM*,12.2,6.5,4.4,0.0,2.7
Cc1cc(C)c([N+](=O)[O-])cc1NC(=O)CCSc1ccccc1Cl,1.0%,0.7,5.4,-34.6*,-0.3,-1.5
O=c1cc(-c2ccccc2Cl)oc2c(NS(=O)(=O)c3cc(Cl)cc(Cl)c3O)ccc(O)c12,-3.1%[40.7 µM],-9.2,82.0*,-51.6*,8.3,-8.4
CC(C)CN(C(=O)C1CCCO1)c1c(N)n(CC(C)C)c(=O)[nH]c1=O (centres undefined),.,-4.6,4.6,-5.3,0.0,12.3
CCn1c(C(=O)NC(C)c2ccc3c(c2)OCCO3)cc2sccc21 (centres undefined),0.6%,-1.4,5.8,-31.6*,-0.5,0.9
CCc1nc(C)c(C#N)c2cc(OC)c(OC)cc12,-3.0%,-6.2,-0.2,-33.6*,-0.6,5.6
C=CCNc1ncnc2c1[nH]c1ccc(C)cc12,-0.8%,-8.2,12.4,-32.3*,0.3,-4.8
O=C(Cc1ccccc1)NCCc1cccc(Cl)c1,1.0%,-8.1,27.3,-55.2*,-1.0,6.0
O=C(O)c1ccc(-c2ccc(/C=c3/sc4nc5ccccc5n4c3=O)o2)cc1Cl,.,-4.7,48.1*,-20.2,55.0*,4.7
Cc1ccc(-n2nc(CO)c(C(=O)NCc3cccs3)n2)cc1C,-2.0%,0.2,0.3,-12.6,-1.7,10.1
O=C(NCCS(=O)(=O)N1CCN(c2cccc(Cl)c2)CC1)C(c1ccccc1)c1ccccc1,-1.7%,-1.7,6.8,8.7,0.7,-4.1
CCCCN(C)C(=O)Cn1cnc2sc(C)c(S(=O)(=O)N3CCC(C)CC3)c2c1=O,-0.4%,0.7,5.6,4.6,2.6,2.4
COc1ccc(OC)c(CN(CCN2CCOCC2)C(=O)Nc2cccc(Cl)c2)c1,1.0%,-0.3,2.3,-31.2*,0.6,-1.3
O=C(CCC(=O)OCC(=O)c1ccccc1)Nc1cccc(Cl)c1,-1.0%,-6.2,5.6,-1.5,-0.8,9.5
COc1ccc(Nc2nc(N3CCCC3)c3ccccc3n2)cc1,-1.1%,-20.6,6.3,-51.3*,-0.7,6.9
OCCCCNCc1ccc(OCc2ccc(Cl)cc2Cl)cc1,3.2%,-9.4,61.0*,-26.7,2.6,17.0
CSc1cccc(NC(=O)CN2C(=O)COc3ccc(S(=O)(=O)N4CCC(C)CC4)cc32)c1,-1.6%,-1.9,1.9,-14.8,0.6,-6.7

# High-throughput results (PubChem BioAssay)
